# According to the supplement of paper PMC10646978:
# ± gives the standard deviation.
# What was measured:
# Settings in all cases: modulator concentration 10 µM
# [1] = system: RAW-Dual (murine macrophage reporter line); test: NF-kB reporter (SEAP) activity fold change vs agonist alone; higher = enhanced NF-kB activity
# Summary of the method: (§1)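 In 384-well plates holding 50 000 RAW-Dual murine macrophage reporter cells per well, compound at 10 μM final was pre-incubated for 1 hour at 37 °C, after which a PRR agonist was added overnight. Supernatant SEAP read with QUANTI-Blue at 620 nm absorbance reported NF-κB, and Lucia luciferase read with QUANTI-Luc luminescence reported IRF. Fold change values come from dividing each reporter signal by the mean of agonist-only control wells on the same plate, averaged over replicate plates with propagated errors.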
# [2] = system: RAW-Dual (murine macrophage reporter line); test: IRF reporter (Lucia luciferase) activity fold change vs agonist alone; higher = enhanced IRF activity
# Summary of the method: as §1
# [3] = system: RAW-Dual (murine macrophage reporter line); test: viability score (confluency relative to resting cells, overnight) (fraction); higher = more viable, active = viable (0.7 or more)
# Summary of the method: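 RAW-Dual macrophages in 384-well plates were incubated overnight with compound, final concentration 10 μM. Confluency images from IncuCyte were processed in IncuCyte software into two masks covering all imaged wells. The viability score is each well's confluency relative to resting cells, and a compound met the cutoff when both masks exceeded 70% of resting cells.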
# [4] = agonist: CpG ODN 1826 0.5 ug/mL
SMILES,"NF-kB reporter [1, 4]",NF-kB reporter ([1]; agonist: LPS 0.1 ug/mL),NF-kB reporter ([1]; agonist: MPLA […]),IRF reporter ([2]; agonist: 3'3'-cGAMP 10 ug/mL),IRF reporter ([2]; agonist: LPS 0.1 ug/mL),IRF reporter ([2]; agonist: MPLA […]),viability score [3]
CC1=NN(C(=O)c2cccnc2)C(O)(c2ccccc2)C1 (stereo not drawn),0.893 ± 0.071,0.969 ± 0.1,0.949 ± 0.041,0.951 ± 0.09,1.05 ± 0.13,1.1 ± 0.2,0.994 (active)
CN(C)CCN(Cc1ccccc1)Cc1cccc(Cl)c1,0.976 ± 0.057,0.928 ± 0.16,1.05 ± 0.044,0.838 ± 0.04,1.02 ± 0.048,0.87 ± 0.1,0.999 (active)
CC1(C)C(=O)C2CC3(O)C4=CC(=O)OC(c5ccoc5)C4(C)CCC3C(C)(C2=O)C1CC(=O)O (stereo not drawn),0.99 ± 0.056,1.04 ± 0.064,1.01 ± 0.081,0.997 ± 0.035,1.51 ± 0.13,1.25 ± 0.14,0.996 (active)
NC(Cc1ccccc1)C(=O)O (stereo not drawn),1.29 ± 0.31,0.956 ± 0.07,0.943 ± 0.071,0.911 ± 0.032,1.12 ± 0.22,1.1 ± 0.1,1 (active)
Cc1ncn(CCNC(=O)Nc2ccc(OC(F)(F)F)cc2)c(=O)c1C,1.14 ± 0.077,1.08 ± 0.088,1.01 ± 0.061,0.901 ± 0.035,1.06 ± 0.05,1.11 ± 0.25,0.998 (active)
CCCOc1ccc(CCC(=O)O)cc1,1.38 ± 0.33,1.08 ± 0.075,0.985 ± 0.035,1.07 ± 0.23,1.11 ± 0.05,1.05 ± 0.1,1 (active)
CN1CCN(c2ccc(-c3cccc(NC(=O)c4ccc5ccccc5c4)c3)nn2)CC1,0.162 ± 0.0099,0.745 ± 0.15,0.301 ± 0.11,0.664 ± 0.041,1.88 ± 0.75,1.85 ± 0.26,0.171 (inactive)
CN[C@H]1CC[C@@H](c2ccc(Cl)c(Cl)c2)c2ccccc21.Cl,0.407 ± 0.039,0.757 ± 0.049,1.49 ± 0.14,1.18 ± 0.1,1.27 ± 0.084,1.97 ± 0.23,0.258 (inactive)
Clc1ccc(C=NNc2cc(N3CCCC3)nc(N3CCCC3)n2)c(Cl)c1,0.988 ± 0.076,0.983 ± 0.081,0.987 ± 0.1,0.99 ± 0.062,1.21 ± 0.15,1.31 ± 0.25,1.04 (active)
Cc1ccc(C=CC(=O)O)cc1S(=O)(=O)NCCO,1.04 ± 0.2,0.884 ± 0.075,1.05 ± 0.095,0.988 ± 0.077,1.16 ± 0.2,0.979 ± 0.32,0.984 (active)
CC(=O)c1c(C)c2cnc(Nc3ccc(N4CCNCC4)cn3)nc2n(C2CCCC2)c1=O.Cl,1.27 ± 0.47,1.14 ± 0.064,1.22 ± 0.1,0.363 ± 0.014,0.898 ± 0.16,0.966 ± 0.16,0.982 (active)
CC1CCc2nnc(OCC3CCCN3C)cc2C1 (stereo not drawn),0.837 ± 0.051,0.793 ± 0.11,0.99 ± 0.059,0.972 ± 0.061,1.19 ± 0.25,1.22 ± 0.48,0.996 (active)
O=C(NC(=S)NNc1ccccc1)c1cc2ccccc2oc1=O,1.08 ± 0.23,1.16 ± 0.15,1.03 ± 0.11,0.861 ± 0.022,1.23 ± 0.16,1.12 ± 0.2,0.999 (active)
Cc1cc2ncc3c(n2n1)CCN(S(=O)(=O)N(C)C)C3,0.989 ± 0.11,1.01 ± 0.097,0.938 ± 0.043,1.03 ± 0.071,1.09 ± 0.081,1.05 ± 0.08,1 (active)
Cc1cc(C)n(CCC(=O)N2CCc3nc4ccc(F)cn4c(=O)c3C2)n1,1.02 ± 0.051,0.938 ± 0.098,1.01 ± 0.1,1.03 ± 0.06,1.27 ± 0.079,1.21 ± 0.12,1 (active)
CN1CCN(C(c2ccccc2)c2ccccc2)CC1.Cl.Cl,0.727 ± 0.12,0.833 ± 0.21,0.89 ± 0.05,0.701 ± 0.023,1.25 ± 0.29,1.03 ± 0.084,0.985 (active)
Brc1ccc(CN2C3=NCCCN3c3ccccc32)cc1.Cl,0.263 ± 0.023,0.826 ± 0.054,1.34 ± 0.092,0.735 ± 0.089,0.984 ± 0.049,0.905 ± 0.11,0.96 (active)
COC(=O)C1=C(C)NC(C)=C(C(=O)OCCN(C)Cc2ccccc2)C1c1cccc([N+](=O)[O-])c1 (stereo not drawn),0.317 ± 0.079,0.753 ± 0.06,0.72 ± 0.05,0.324 ± 0.028,1.14 ± 0.24,1.15 ± 0.12,0.982 (active)
COc1c2occc2cc2ccc(=O)oc12,1.44 ± 0.21,1.21 ± 0.11,0.907 ± 0.051,0.91 ± 0.029,1.3 ± 0.15,1.04 ± 0.08,0.989 (active)
COc1ccccc1-c1nnc(NC(=O)c2cc(C)nn2C)o1,1.08 ± 0.11,1 ± 0.079,1.01 ± 0.08,0.945 ± 0.034,0.965 ± 0.064,0.953 ± 0.17,0.998 (active)
O=C1C(=Cc2ccncc2)CCC1=Cc1ccncc1,1.03 ± 0.082,0.928 ± 0.08,0.971 ± 0.12,0.993 ± 0.045,1.21 ± 0.17,1.28 ± 0.27,1.01 (active)
COc1ccc(CN(CCN(C)C)c2ccccn2)cc1.O=C(O)/C=C\C(=O)O,0.568 ± 0.15,1 ± 0.053,1.01 ± 0.094,0.834 ± 0.073,0.773 ± 0.13,0.78 ± 0.087,0.946 (active)
Cc1cc(-c2ccc(N=Cc3ccc(Cl)c([N+](=O)[O-])c3)c(C)c2)ccc1N=Cc1ccc(Cl)c([N+](=O)[O-])c1,1.01 ± 0.056,1.01 ± 0.073,1.02 ± 0.065,0.821 ± 0.031,1.38 ± 0.11,1.13 ± 0.19,1 (active)
C=CCn1c(SCC(=O)NCCN2CCOCC2)nc2sc3c(c2c1=O)CCC3,0.99 ± 0.079,1.05 ± 0.069,0.852 ± 0.068,1.02 ± 0.081,1.48 ± 0.11,0.984 ± 0.083,1.01 (active)
